# According to PubChem BioAssay (NCATS):
# Inconclusive results are not listed. Entries that show only a call come without a potency. The source made the active and inactive calls. Calls come from the whole dose curve; as a rule, active = well fitted inhibition curve with a large enough effect; inconclusive = small, poorly fitted or top-dose-only effect; inactive = flat fitted curve, though single readings scatter.
# Target: Calcium and integrin-binding protein 1 (Homo sapiens) (UniProt Q99828)
# Test: Primary qHTS for Identification of Calcium Integrin Binding Protein 1 (CIB1) Competitor (AID 1508620);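 note: GST tagged CIB1 binding a fluorescein labelled alphaIIb integrin peptide tracer; top concentration of the series differs between compounds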
# Settings: CIB1-GST / FITC-alphaIIb peptide fluorescence polarization; series mostly up to 114 µM
# How it was run: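 Fluorescence polarization competition: CIB1-GST (1 uM final) preincubated with compound 15 min at room temperature, then FITC-labeled alphaIIb peptide (100 nM final) added for another 15 min. Polarization read at Ex 480/Em 540.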
# Sequence of Calcium and integrin-binding protein 1 (Homo sapiens) (Q99828 whole entry, looked up): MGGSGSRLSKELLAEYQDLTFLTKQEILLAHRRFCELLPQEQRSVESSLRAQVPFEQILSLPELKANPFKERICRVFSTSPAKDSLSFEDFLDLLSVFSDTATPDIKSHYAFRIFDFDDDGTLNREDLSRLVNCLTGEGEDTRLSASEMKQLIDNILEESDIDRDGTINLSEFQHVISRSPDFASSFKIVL
row,Structure (SMILES),Potency
1,O=C(CNC(=O)c1ccc2n[nH]nc2c1)OC(C(=O)Nc1cc(C(F)(F)F)ccc1Cl)c1ccccc1 (stereo unspecified),inactive
2,CC(=O)Nc1ccc(CNc2ncnc3ccc(-c4c(C)noc4C)cc23)cc1,inactive
3,O=Cc1ccc(N2CCN(S(=O)(=O)c3ccc4c(c3)CC(=O)N4)CC2)cc1,inactive
4,CCCCN(C)C(=O)Cn1nc(-c2ccc(C(F)(F)F)cc2)ccc1=O,inactive
5,COc1ccc(C2NC(=O)c3ccccc3N2)cc1COc1c(C)cc(NC(C)=O)cc1C (stereo unspecified),inactive
6,Cc1ccccc1C(=O)n1ccc2cc(-c3nc(NC(=O)Cc4ccc5c(c4)OCO5)sc3C)ccc21,inactive
7,CC(C)(C)OC(=O)N1CCN(c2ccc(NCc3cccc(-c4ccc(C#N)cc4)n3)cc2)CC1,inactive
8,Cn1c2cc(B(O)O)sc2c2cnn(Cc3c(F)cccc3F)c(=O)c21,inactive
9,N#Cc1c(-c2cccc(Cl)c2)no[n+]1[O-],inactive
10,O=S(=O)(Nc1ccccc1F)c1ccc(O)c2ncccc12,inactive
11,O=C(NCCc1nc2ccccc2[nH]1)C1CCCCC1,inactive
12,Cc1ccc(S(=O)(=O)NC(N)=NCCC[C@@H](NC(=O)CNC(=O)c2ccccc2)C(=O)Nc2cc(C(F)(F)F)ccc2Cl)cc1,inactive
13,Cn1nnnc1Sc1ncnc2scc(-c3ccccc3Br)c12,inactive
14,Cc1cc2c(s1)c1cnn(Cc3c(F)c(F)c(C)c(F)c3F)c(=O)c1n2C,inactive
15,Cc1ccc(-n2c(=O)ccc(=O)n2CC(=O)NCCc2ccccc2)cc1,inactive
16,CCOc1ccccc1-c1nnc2n1N=C(c1ccccc1OC)CS2,inactive
